According to PubChem BioAssay (EPA / NIEHS):
Where “and” joins values, the source holds several entries; their conditions need not be identical. Equal values may be shown once. Results filed as inconclusive are left out. Calls of active or inactive are those of the source. The calls were made as follows, unless noted: active = hit-call score of the fitted dose curve at least 0.9, where 1 is the maximum; inactive = score below 0.9.

How the values were obtained:
[1] = BSK_BT_PBMCCytotoxicity: PBMC Cytotoxicity Assessment in the BioMAP Diversity Plus: BT Assay (AID 2284225); details: primary human B cells with PBMC;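 also: PBMC viability measured by Alamar Blue dye reduction fluorescence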
In short: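 Primary human co-culture of B cells and PBMC, pre-dosed 1 h then activated with SEB and TSST-1. Cytotoxicity is taken from Alamar Blue dye reduction, added for 6 h at the end of a 90 h incubation.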

[2] = read-out: Secreted IgG (sIgG), gene 3500; assay: BSK_BT_sIgG: BioMAP Diversity Plus: BT Assay for Secreted IgG (sIgG) Biomarker Activity (AID 2284226); details: primary human B cells with PBMC
In short: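 Human B cell/PBMC co-culture; compound exposure 24 h; sIgG by ELISA; gain-of-signal fit vs DMSO baseline.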

[3] = BSK_BT_Bcell_Proliferation: Viability Assessment in the BioMAP Diversity Plus: BT Assay for B cell Proliferation (AID 2284227); details: primary human B cells with PBMC
In short: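 Using a human primary B cell–PBMC co-culture, the assay measures total protein by sulforhodamine B absorbance as a gauge of proliferation after 72 h. Analysis followed the positive fitting direction with DMSO as baseline.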

[4] = read-out: Interleukin 6 (IL6), IL6 (gene 3569); assay: BSK_BT_xIL6: BioMAP Diversity Plus: BT Assay for Interleukin 6 (IL6) Biomarker Activity (AID 2284228); details: primary human B cells with PBMC
In short: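 Secreted IL-6 in the primary human B cell plus PBMC system, measured by Luminex at 24 h post-chemical, DMSO as baseline. Alamar Blue viability: 75,000 cells/well, chemical 1 h before SEB/TSST-1 (20 ng/mL each), 90 h, then 6 h dye.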

[5] = read-out: Interleukin 17A (IL17A), IL17A (gene 3605); assay: BSK_BT_xIL17A: BioMAP Diversity Plus: BT Assay for Interleukin 17A (IL17A) Biomarker Activity (AID 2284229); details: primary human B cells with PBMC
In short: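 Luminex xMAP quantification of secreted IL-17A after 24 h chemical exposure of a primary human B cell/PBMC co-culture. Signal increases fitted relative to DMSO negative control.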

[6] = read-out: Tumor necrosis factor (Homo sapiens) (UniProt P01375); assay: BSK_BT_xTNFa: BioMAP Diversity Plus: BT Assay for Tumor necrosis factor alpha (TNF-alpha) Biomarker Activity (AID 2284230); details: primary human B cells with PBMC
In short: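 Endpoint derived in the positive direction versus DMSO vehicle. Cells: B cells together with PBMC, exposed 24 h before TNF-alpha in the medium was read on the Luminex xMAP platform.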

[7] = read-out: Vascular cell adhesion molecule 1 (VCAM1), VCAM1 (gene 7412); assay: BSK_MyoF_VCAM1: BioMAP Diversity Plus: MyoF Assay for Vascular cell adhesion molecule 1 (VCAM1) Biomarker Activity (AID 2284231); details: primary human lung fibroblasts
In short: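 ELISA readout of VCAM-1 on human lung fibroblast cultures 24 hours after dosing, analyzed for signal gain relative to DMSO. Overt cytotoxicity was checked by sulforhodamine B total-protein staining in parallel cultures.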

[8] = read-out: Collagen III, COL3A1 (gene 1281); assay: BSK_MyoF_CollagenIII: BioMAP Diversity Plus: MyoF Assay for Collagen III Biomarker Activity (AID 2284239); details: primary human lung fibroblasts
In short: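 Collagen III biomarker quantified by ELISA in human lung fibroblast cultures 24 h after dosing. Activity fitted in the positive direction against DMSO as baseline.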

[9] = TAMU_HCS_1.5hr_SingleDonor1434_Cytotoxicity: Cytotoxicity Assessment using High-content Screening (HCS) Fluorescent Imaging for the Texas A&M University (TAMU) 1.5-hr Human Induced Pluripotent Stem Cell (iPSC)-derived Cardiotoxicity Assay (AID 2284234; active = hit-call score of the fitted dose curve at least 0.9, where 1 is the maximum)
In short: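 Nuclear counts from Hoechst 33342 imaging define cytotoxicity here, with EC10 (10% cell-count loss relative to DMSO) as point of departure. iPSC cardiomyocytes received 0.2-100 uM test chemical in 0.5% DMSO for 1.5 h at 37 C.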

[10] = CCTE_Mundy_HCI_Cortical_Synap_Neur_Matur_NeuriteCount: CCTE's Synaptogenesis and Neurite Maturation Assay in rat cortical cells for Neurite Count, Mundy Lab (AID 2284222)
In short: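 In this multiplexed morphology readout, rat primary cortical neurons are fixed at DIV 12 following dosing at DIV 7 and stained for MAP2, synaptophysin and nuclei. High-content image analysis yields neurite count.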

[11] = CCTE_Mundy_HCI_Cortical_Synap_Neur_Matur_CellBodySpotCount: CCTE's Synaptogenesis and Neurite Maturation Assay in rat cortical cells for Cell Body Spot Count, Mundy Lab (AID 2284223)
In short: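 High-content imaging counts synaptophysin puncta on neuronal cell bodies per neuron after MAP2/synaptophysin immunostaining. Rat primary cortical cells, glia arrested with AraC at DIV 5, were exposed DIV 7–12; signal decrease measured against DMSO.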

[12] = CCTE_Mundy_HCI_Cortical_NOG_NeuronCount: CCTE's Neurite Outgrowth Assay in rat cortical cells for Neuron Count, Mundy Lab (AID 2284236; active = hit-call score of the fitted dose curve at least 0.9, where 1 is the maximum;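 also: neurons counted by imaging betaIII-tubulin and Hoechst stained cortical cells; cells exposed to compound for about 48 hours before fixation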)
In short: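 Read-out: neuron number by high-content imaging of betaIII-tubulin (Alexa Fluor-488) and Hoechst-labelled rat primary cortical cells.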

[13] = CCTE_Mundy_HCI_Cortical_NOG_BPCount: CCTE's Neurite Outgrowth Assay in rat cortical cells for Branch Point Count, Mundy Lab (AID 2284237);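 as to AC50: branch points counted about two days after chemical exposure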
In short: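 Measured 50.33 h after dosing, this morphology endpoint uses rat primary cortical cultures labelled for betaIII-tubulin. Branch points are quantified by high-content imaging, with DMSO as negative control and baseline.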

[14] = CCTE_Mundy_HCI_hNP1_Casp3_7: CCTE's Caspase-Glo 3/7 Assay in human neuroprogenitor cells for Apoptosis, Mundy Lab (AID 2284240)
In short: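 Neuroepithelial-lineage stem cells from WA09 embryonic cells were treated with chemicals after 40–44 h of culture. Twenty-four hours later, caspase-3/7 activation was detected luminescently after a 30 min room-temperature reagent step, with DMSO as baseline.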

[15] = CCTE_Mundy_HCI_hNP1_CellTiter: CCTE's Cell Titer-Glo 2 Assay in human neuroprogenitor cells for Viability, Mundy Lab (AID 2284241; active = hit-call score of the fitted dose curve at least 0.9, where 1 is the maximum;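 as to AC50: a hit is a drop in ATP luminescence versus DMSO meaning reduced viability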)
In short: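 Measures ATP content in human neural progenitors derived from WA09 embryonic cells. Read-out at 26.5 hours after dosing, with DMSO serving as the negative control and baseline.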

[16] = TAMU_PeakParms_SingleDonor1434_QT: Texas A&M University (TAMU) 1.5-hr Human Induced Pluripotent Stem Cell (iPSC)-derived Cardiomyocytes Calcium (Ca+2) Flux Assay for Cardiotoxicity: QT (decay-rise ratio) (AID 2284235; active = hit-call score of the fitted dose curve at least 0.9, where 1 is the maximum)
In short: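 Decay/rise ratio of calcium-flux fluorescence scored after 90 min exposure (37C) of donor 1434 iPSC cardiomyocytes to 0.2–100 uM (0.5% DMSO). Beat-cessation and severe-notch points removed; POD is EC05, a 5% rise over DMSO.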

[17] = UKN4_HCS_LUHMES_cell_viability: Viability Assessment in the University of Konstanz (UKN) Leist Lab Neurite Outgrowth Assay in human LUHMES cells (UKN4) (AID 2284232)
In short: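 Day-2 differentiated LUHMES, 30000 cells/well, dosed ~30 min–2 h post-seeding; 24 h treatment incl. staining; Hoechst H-33342 + calcein-AM at 23.5 h; HCS imaging; DMSO-normalized, bidirectional fit.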

[18] = UKN2_HCS_IMR90_cell_viability: Viability Assessment in the University of Konstanz (UKN) Leist Lab Neural Crest Cell Migration Assay in human induced IMR90 Pluripotent Stem Cells (UKN2) (AID 2284233);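 also: viability of neural crest cells differentiated from IMR90 iPSC measured by calcein-AM fluorescence imaging; cells exposed to compound for 24 h after a 24 h migration phase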
In short: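 cMINC format, iPSC-derived neural crest (IMR90); 24 h migration (EGF/FGF, N2-S), then 24 h toxicant. Calcein-AM/H-33342 stain 30 min; fluorescence intensity by HCS; DMSO-normalised, bidirectional fitting.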

[19] = CCTE_Mundy_HCI_hNP1_Pro_ResponderAvgInten: CCTE's Proliferation Assay in human neuroprogenitor cells, Mundy Lab (AID 2284224; active = hit-call score of the fitted dose curve at least 0.9, where 1 is the maximum;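 also: human neural progenitor cells hNP1 derived from WA09 embryonic stem cells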)
In short: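 Human neuroprogenitors (hNP1, WA09 lineage) receive test chemical after 40 to 44 hours of attachment. A four-hour BrdU pulse begins twenty hours later, followed by fixation and high content imaging; signal is referenced to DMSO controls.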

[20] = CCTE_Mundy_HCI_Cortical_Synap_Neur_Matur_NeuronCount: CCTE's Synaptogenesis and Neurite Maturation Assay in rat cortical cells for Neuron Count, Mundy Lab (AID 2284242; active = hit-call score of the fitted dose curve at least 0.9, where 1 is the maximum;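 also: neuron number from Hoechst nuclei and MAP2 staining by high-content imaging; hits reduce neuron count versus DMSO baseline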)
In short: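 Rat cortical cultures; AraC DIV 5; chemical dosing + media change DIV 7 to DIV 12 (288.33 h readout). Fix, Hoechst, anti-MAP2/anti-synaptophysin immunostain; HCI neuron count vs DMSO baseline.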

Measured: AC50

Tumor necrosis factor (Homo sapiens), sequence (P01375 whole entry, looked up): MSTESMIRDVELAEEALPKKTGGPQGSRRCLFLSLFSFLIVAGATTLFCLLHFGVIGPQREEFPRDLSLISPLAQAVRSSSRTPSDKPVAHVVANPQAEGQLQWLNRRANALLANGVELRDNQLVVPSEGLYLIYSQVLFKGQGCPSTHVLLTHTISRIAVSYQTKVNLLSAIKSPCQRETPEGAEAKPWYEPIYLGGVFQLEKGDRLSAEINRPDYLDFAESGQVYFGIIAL

OCc1c[nH]c2ccccc12
inactive: [1] | [5] | [6] | [7] | [8]
active: [2] 30.8 µM | [3] 3.97 µM | [4] 3.97 µM

NCC(F)(F)C(F)(F)C(F)(F)C(F)(F)F
inactive: [1] | [2] | [3] | [4] | [5] | [6] | [7] | [8]

OC[C@H]1O[C@@](CO)(O[C@H]2O[C@H](CO)[C@@H](O)[C@H](O)[C@H]2O)[C@@H](O)[C@@H]1O
inactive: [9]

Cc1cccc(O)c1C
inactive: [1] | [2] | [3] | [4] | [5] | [6] | [7] | [8]

c1ccc2cc3ccccc3cc2c1
inactive: [10] | [11] | [12] | [13] | [14] | [15]

c1ccc2c(c1)-c1cccc3c1c-2cc1ccccc13
inactive: [9] | [16]

NC(=O)N1c2ccccc2C=Cc2ccccc21
inactive: [10] | [11] | [17] | [18] | [12] | [13] | [14] | [15]

C[C@]12C=CC(=O)C=C1CC[C@H]1[C@@H]3C[C@@H](O)[C@](O)(C(=O)CO)[C@@]3(C)C[C@H](O)[C@@]12F
active: [10] 18.8 µM | [11] 15 µM | [12] 23.6 µM | [13] 20.1 µM | [14] 23 µM | [15] 25.6 µM | [20] 3.75 µM
inactive: [19]

FC(F)(F)COC(OCC(F)(F)F)OCC(F)(F)F
inactive: [1] | [2] | [3] | [4] | [5] | [6] | [7] | [8]

C[Si](C)(C)C(F)(F)C(F)(F)C(F)(F)F
inactive: [1] | [2] | [3] | [4] | [5] | [6] | [7] | [8]

CC(C)C(=O)Nc1ccc([N+](=O)[O-])c(C(F)(F)F)c1
inactive: [9] | [16]

FC(F)(F)C(F)(F)C(F)(F)C(F)(F)C(F)(F)C(F)(F)I
inactive: [19] | [1] | [2] | [3] | [4] | [5] | [6] | [14] | [15]
active: [7] 25.3 µM and 40.7 µM | [8] 30 µM

OCCC(F)(F)C(F)(F)C(F)(F)C(F)(F)F
inactive: [1] | [2] | [3] | [4] | [5] | [6] | [7] | [8]

FC(F)C(F)(F)COCC1CO1 (stereo not given)
inactive: [1] | [2] | [3] | [4] | [5] | [6] | [7] | [8]

CCN(CC)C(=S)SSC(=S)N(CC)CC
active: [9] 50 µM
